# Experiment: modulators of CIT2-GFP expression in yeast, confirmation, S. cerevisiae, GFP fusion, cherry picks, mother/daughter gates (AID 2274)
# Settings: S. cerevisiae CIT2-GFP strain, flow cytometry, 3 h; measured here: daughter cell gate; at 10 µM; stronger effect = higher value
row,Structure (SMILES),"GFP response, % of DMSO [%]"
1,O=C(COC(=O)c1n[nH]c2ccccc12)c1cccc(Br)c1,95.8
2,Cc1c(C(=O)Nc2ccccc2)cnn1-c1ccccc1,97.2
3,Oc1c(CN2CCN(c3ccccc3)CC2)cc(Br)c2cccnc12,99.1
4,NC(=O)c1ccccc1-c1nc(-c2ccccc2)no1,101
5,CC(C(=O)O)n1nc(-c2ccccc2)c2ccccc21 (stereo not drawn),101
6,COc1cc(/C=C2/N=C(c3ccccc3)OC2=O)c(F)cc1OCc1ccccc1,105
7,COc1ccc(-c2nn(-c3ccccc3)cc2C(=O)NC(=S)NNC(=O)c2ccncc2)cc1,108
8,CCOC(=O)Cc1csc(NC(=O)CCCCCN2C(=O)c3cccc4cccc(c34)C2=O)n1,98.3
9,COC(=O)c1ccc(/C=C/C(=O)c2cccc(OC)c2)cc1,101
10,Cc1[nH][nH]c(=O)c1C(c1ccc(N(C)C)c(Br)c1)c1c(C)[nH][nH]c1=O,96.4
11,Cc1ccc(CCN2CC(C(=O)NCCCN(C)Cc3ccccc3)CC2=O)cc1 (stereo not drawn),103
12,COc1ccc(NC(=O)C2CCN(S(=O)(=O)c3ccc(OC)c(OC)c3)CC2)c(OC)c1,97.4
13,CN1CCc2c(sc3c2C(=O)NC(c2ccc4c(c2)OCO4)N3)C1 (stereo not drawn),102
14,Nc1cccnc1S(=O)(=O)c1ccccc1,99.7
15,N#Cc1ccccc1Cn1cc(/C=C/[N+](=O)[O-])c2ccccc21,100
16,CN(c1ccccc1)S(=O)(=O)c1ccc(C(=O)Nc2nnc(-c3ccc(F)cc3)o2)cc1,133
17,Cc1ccc(C)c(N2CCN(C(=O)c3ccccc3Br)CC2)c1,103
18,CCOC(=O)C(=CNNc1cccc(Cl)c1)C(=O)OCC,101

# Source: PubChem BioAssay
